# According to PubChem BioAssay (NCI):
# The panel holds about 83,000 compounds, 20% with a hit somewhere; the sample as a whole holds those more often.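 Cell lines were cultured in 96-well plates, exposed to a single compound concentration, and assessed for percent growth 48 hours later.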 A number with no mark means an inactive call. Activity calls are given as the source filed them. Rule for the calls: active = growth percent below 10; inactive = the rest.
# System: UO-31 renal
# Assay: NCI-60 one-dose screen, 48 h (100 = growth as untreated, 0 = no growth, -100 = all killed)
# Conditions: 10 µM unless noted
row,SMILES,growth
1,CN(C)Cc1ccccn1,87.8%
2,CCNCC(C)(C)O,83.6%
3,CCOS(=O)(=O)c1ccc([N+](=O)[O-])cc1,88.9%
4,CCCCCCCCCCCCSC1=C(Cl)C(=O)C(OC)=C(OC)C1=O,32.9%
5,CN(C(=S)S(=O)(=O)C12CC3CC(CC(C3)C1)C2)c1ccccc1,71.5%
6,N#Cc1ccc2nc[nH]c2c1,91.4%
7,CCCCCC#CC(=O)O,81.5%
8,CC(=O)C1C(=O)C(=O)N(c2ccc(Cl)c(Cl)c2)C1=O (centres undefined),95.2%
9,CC(C)OCC(CCl)OC(=O)Nc1ccccc1 (centres undefined),80.9%
10,COc1ccc(C(=O)/C(=N/Nc2ccccc2)c2ccc(OC)cc2)cc1,71.4%
11,Cc1cc(Nc2ccc3c(c2)OCO3)c2cc3c(cc2n1)OCO3,28.5%
12,NC(=O)N1CCOCC1,79.8%
13,CC(=O)Nc1ccc(O)c(C)c1,95.1%
14,COc1cccc2c1Cc1ccccc1-2,88.6%
15,C=COC(=O)CCOCC(CC)CCCC (centres undefined),79.5%
16,N#C/C(=C\c1ccc(C#N)cc1)C(=O)c1ccccc1,89.1%
17,Cc1cccc(C)c1NC(=S)/N=C\c1c(O)[nH]c(=O)[nH]c1=O,89.5%
18,COc1ccc(C(=O)C(=O)c2ccccc2)cc1,95.3%
19,O=C1CSc2ccccc2N1,69.2%

row,SMILES,growth
1,Cc1c(Cl)cccc1NC(=S)NC(=O)c1ccccc1,85.5%
2,CC(c1ccccc1)N(C)C (centres undefined),71.4%
3,CCOC(=O)/C(O)=C(\C=N\C(=S)Nc1ccc(Cl)c(Cl)c1)C(=O)OCC,70.9%
4,CCC(=O)C1C(=O)c2ccccc2C1=O,68.8%
5,CCCCCCCCCc1ccc(OC(C)=O)cc1,95.9%
6,Nc1ncnc(Nc2ccc(C(F)(F)F)cc2)n1,97.8%
7,CCOP(=O)(OCC)/C(=C\N1C(=O)CC(=O)NC1=S)C(=O)OC,90%
8,C=CCOc1ccc(Cl)cc1Cl,93.5%
9,NNC(=O)N/N=C1\C(=O)N(c2nccs2)C(=O)C(=O)C1c1nc2ccccc2s1 (centres undefined),75.5%
10,Cc1cc(Cl)cc(Cc2cc(Cl)cc(C)c2O)c1O,7.78% (active)
11,C=CCN1CCCC1=O,101%
12,COc1cc(C(=O)O)c(O)c(C(C)(C)C)c1,92.9%
13,CC(=O)OCC1OC(n2cnc3c(=S)nc(N)[nH]c32)C(OC(C)=O)C1OC(C)=O (centres undefined),72.6%
14,CCC(=O)Oc1ccc2ccccc2c1,71.6%
15,CCOC(=O)C(=O)CC(=O)c1ccccc1,85.3%
16,Cc1ccc(NCN2C(=O)c3ccccc3C2=O)c(C)n1,87.3%
17,CC(C)c1ncc([N+](=O)[O-])n1C,85.3%
18,O=C(O)c1c[nH]c2ccccc2c1=O,90.6%

# System: TK-10 renal
# Assay: as above
# Conditions: 10 µM unless noted
row,SMILES,growth
1,CN(C)Cc1ccccn1,105%
2,CCNCC(C)(C)O,108%
3,CCOS(=O)(=O)c1ccc([N+](=O)[O-])cc1,95%
4,CCCCCCCCCCCCSC1=C(Cl)C(=O)C(OC)=C(OC)C1=O,43.7%
5,CN(C(=S)S(=O)(=O)C12CC3CC(CC(C3)C1)C2)c1ccccc1,107%
6,N#Cc1ccc2nc[nH]c2c1,108%
7,CCCCCC#CC(=O)O,104%
8,CC(=O)C1C(=O)C(=O)N(c2ccc(Cl)c(Cl)c2)C1=O (centres undefined),107%
9,CC(C)OCC(CCl)OC(=O)Nc1ccccc1 (centres undefined),91.7%
10,COc1ccc(C(=O)/C(=N/Nc2ccccc2)c2ccc(OC)cc2)cc1,112%
11,Cc1cc(Nc2ccc3c(c2)OCO3)c2cc3c(cc2n1)OCO3,59.7%
12,NC(=O)N1CCOCC1,92.4%
13,CC(=O)Nc1ccc(O)c(C)c1,93.2%
14,COc1cccc2c1Cc1ccccc1-2,134%
15,C=COC(=O)CCOCC(CC)CCCC (centres undefined),103%
16,N#C/C(=C\c1ccc(C#N)cc1)C(=O)c1ccccc1,132%
17,Cc1cccc(C)c1NC(=S)/N=C\c1c(O)[nH]c(=O)[nH]c1=O,106%
18,COc1ccc(C(=O)C(=O)c2ccccc2)cc1,108%
19,O=C1CSc2ccccc2N1,105%

row,SMILES,growth
1,Cc1c(Cl)cccc1NC(=S)NC(=O)c1ccccc1,93.5%
2,CC(c1ccccc1)N(C)C (centres undefined),135%
3,CCOC(=O)/C(O)=C(\C=N\C(=S)Nc1ccc(Cl)c(Cl)c1)C(=O)OCC,117%
4,CCC(=O)C1C(=O)c2ccccc2C1=O,114%
5,CCCCCCCCCc1ccc(OC(C)=O)cc1,96.3%
6,Nc1ncnc(Nc2ccc(C(F)(F)F)cc2)n1,109%
7,CCOP(=O)(OCC)/C(=C\N1C(=O)CC(=O)NC1=S)C(=O)OC,112%
8,C=CCOc1ccc(Cl)cc1Cl,113%
9,NNC(=O)N/N=C1\C(=O)N(c2nccs2)C(=O)C(=O)C1c1nc2ccccc2s1 (centres undefined),114%
10,Cc1cc(Cl)cc(Cc2cc(Cl)cc(C)c2O)c1O,34.6%
11,C=CCN1CCCC1=O,90.2%
12,COc1cc(C(=O)O)c(O)c(C(C)(C)C)c1,105%
13,CC(=O)OCC1OC(n2cnc3c(=S)nc(N)[nH]c32)C(OC(C)=O)C1OC(C)=O (centres undefined),82.4%
14,CCC(=O)Oc1ccc2ccccc2c1,105%
15,CCOC(=O)C(=O)CC(=O)c1ccccc1,113%
16,Cc1ccc(NCN2C(=O)c3ccccc3C2=O)c(C)n1,119%
17,CC(C)c1ncc([N+](=O)[O-])n1C,114%
18,O=C(O)c1c[nH]c2ccccc2c1=O,97.7%
